Screening data from PubChem BioAssay.
This is one part of a sample in which hits are shown more often than they occur.
ST2 inh: inhibitors of human ST2 (IL1RL1) binding to IL-33, primary screen, biochemical, AlphaLISA | Interleukin-1 receptor-like 1 (Homo sapiens), Q01638 | AlphaLISA ST2-Fc/biotin-IL-33 interaction, 1 h | inhibition, % for hits at 17 µM | 78,000 tested, 2.3% active; in the data active = inhibition above about 30%
Target sequence (Q01638 whole entry, looked up): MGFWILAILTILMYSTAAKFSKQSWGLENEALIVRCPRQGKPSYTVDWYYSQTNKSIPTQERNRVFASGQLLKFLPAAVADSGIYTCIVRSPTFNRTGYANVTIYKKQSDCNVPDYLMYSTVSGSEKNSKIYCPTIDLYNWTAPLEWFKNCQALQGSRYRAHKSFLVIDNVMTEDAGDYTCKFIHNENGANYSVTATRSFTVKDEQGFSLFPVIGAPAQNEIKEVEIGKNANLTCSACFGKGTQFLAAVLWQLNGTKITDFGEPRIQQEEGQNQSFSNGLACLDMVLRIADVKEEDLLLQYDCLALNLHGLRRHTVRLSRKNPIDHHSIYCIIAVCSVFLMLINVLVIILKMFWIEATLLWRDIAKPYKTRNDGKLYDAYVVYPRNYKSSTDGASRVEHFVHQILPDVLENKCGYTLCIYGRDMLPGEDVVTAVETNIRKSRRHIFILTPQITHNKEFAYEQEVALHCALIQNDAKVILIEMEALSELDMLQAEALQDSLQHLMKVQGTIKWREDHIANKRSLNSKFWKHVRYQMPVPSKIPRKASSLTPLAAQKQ
The depositor's hits bear a star; i = inactive; ! = not active in a repeat.

SMILES | ST2 inh
CC[C@H]1CN(C(=O)c2cccnc2N2CCOCC2)CC[C@@]1(C)O | i
O=C1N=c2ccc(Cl)cc2=C1c1sc(Nc2ccc(Cl)cc2)nc1O | 44.0%*
CCOc1ccc(NC(=O)c2c(-c3ccccc3)noc2C)c([N+](=O)[O-])c1 | 38.0%*
CCCCN1CCN(c2cc(C)nc(-c3cccnc3)n2)CC1=O | i
COC(=O)C1=CO[C@@H](O[C@@H]2O[C@H](CO)[C@@H](O)[C@H](O)[C@H]2O)/C(=C\COC(C)=O)[C@@H]1CC(=O)OCCc1ccc(O)cc1 | i
CC(=O)c1ccc(NC(=O)c2ccccc2F)cc1 | i
Cc1cc([N+](=O)[O-])ccc1NC(=O)COc1ccc(C(C)C)cc1 | i
O=C(c1cc(-c2ccccc2O)n[nH]1)N1CCCC(N2CCCC2=O)C1 (stereo not drawn) | i
O=C(NC(Cc1ccccc1)C(=O)O)/C(=C/c1ccc2c(c1)OCO2)NC(=O)c1ccco1 (stereo not drawn) | i
COc1ccc(F)c(CN2CCCC3(CCN(C(=O)c4cc5ccccc5[nH]4)C3)C2)c1 (stereo not drawn) | i
O=C(O)c1ccccc1SC1CC(=O)N(c2cccc(C(F)(F)F)c2)C1=O (stereo not drawn) | i
CC(C)CCNC(=O)CSc1cc(=O)n(C)c2ccccc12 | i
COC(=O)c1cccc(NC(=S)N[C@H]2CO[C@H]3[C@@H]2OC[C@H]3OC(=O)Nc2ccc(C(C)C)cc2)c1 | 68.0%*
O=C(Nc1cc(C(=O)N2CCC[C@H]2CO)c2c(c1)ncn2C1CCCC1)c1ccccc1 | i
CCOC(=O)C1CCN(C(=O)CSc2cc(=O)n(C)c3cc(Cl)ccc23)CC1 | i
CC[C@H]1CN(C(=O)c2ccc(C)cc2C)CC[C@@]1(C)O | 31.0%*
O=c1cc(CO)oc(C(Nc2ccccn2)c2ccc3c(c2)OCO3)c1O (stereo not drawn) | i
CC1CCN(C(=O)c2cn(C)c(=O)c3c2c2ccccc2n3C)CC1 | i
Cc1cc(C)n2nc(SC(C)C(=O)NCc3ccccc3Cl)nc2n1 (stereo not drawn) | i
CC1=C(C(=O)Nc2ccc(F)cc2F)C(c2ccc(F)cc2)C2=C(CC(C)(C)CC2=O)N1 (stereo not drawn) | i
O=C(CC1CCCCC1)Nc1cccnc1 | i
COc1ccc(Nc2ccccc2C(=O)O)cc1 | 35.0%*
CNc1nc(-c2cc(NC3CCNCC3)nc3[nH]ccc23)nc2c1CCC2 | 37.0%*
Cc1cccn2c(=O)c3cc(C(=O)N4CCCC4)n(C)c3nc12 | i
Cc1ccc(Nc2cc(C)nc(Nc3ccc(NC(=O)CC4CCCC4)cc3)n2)cc1 | 31.0%*
SMILES | ST2 inh
CSc1nc(N)c(C#N)c(-c2ccc(Br)cc2)c1C#N | i
CCc1ccccc1NC(=O)CCNC1CCSC1 (stereo not drawn) | i
Cc1ccc(OCC(=O)Nc2cc(C)ccc2OCc2cc(=O)n3oc(C)cc3n2)cc1 | i
C=C(C)C[C@H]1CC=C(Br)[C@H](CC(=C)C)N1 | i
Cc1ccc(S(=O)(=O)N2CCN(c3nc(C)cc(N4CCCC4)n3)CC2)c(C)c1 | i
COc1cccc(C2CC(c3ccc(C(C)C)cc3)n3ncnc3N2)c1 (stereo not drawn) | i
O=S(=O)(c1ccccc1)c1nc(-c2ccccc2F)oc1N1CCCCC1 | 32.0%*
CC(C)(C)NC(=O)c1ccccc1C(=O)NC(C)(C)C | i
COc1ccccc1N1CCN(Cc2cc(OC)c(O)c(OC)c2)CC1 | i
CCCCC1C=CCN1C(=O)C1=NNC(=O)CC1 (stereo not drawn) | i
CCN(CC)S(=O)(=O)c1ccc(-c2csc(=Nc3ccc(F)cc3)n2CCCO)cc1 | 43.0%*
NC(=O)C1CCN(c2nc(O)c(C3=c4ccccc4=NC3=O)s2)CC1 | i
COc1ccccc1C1N(O)C(C)(C)C(c2ccccc2)=[N+]1[O-] (stereo not drawn) | i
O=C(O)C(CO)Nc1nc(-c2ccccc2)nc2ccccc12 (stereo not drawn) | i
Nc1ccc(-c2nc3ccc(-c4nc5ccc(N)cc5[nH]4)cc3[nH]2)cc1 | 35.0%*!
COc1ccc(C2=NN(CN3C(=O)C(=O)c4ccccc43)C(c3ccccc3)C2)cc1 (stereo not drawn) | 36.0%*
COc1cccc(C(=O)Nc2c(-c3cccs3)nc3ccccn23)c1OC | i
Cc1cc(C)c(C#N)c(SCC(=O)c2ccc(F)cc2)n1 | i
COc1cc(C)c(C(C)C)cc1S(=O)(=O)n1ccnc1C | i
CCC(C)N=Cc1c(NCCO)nc2c(C)cccn2c1=O (stereo not drawn) | i
COC(=O)Oc1ccc2c(=O)c(Oc3ccccc3Cl)coc2c1 | i
O=C(O)Cc1c[nH]c2ccc(O)cc12 | 41.0%*!
Cc1ccc(NCN2C(=O)S/C(=C/c3ccccc3)C2=O)cc1Cl | i
COc1ccc(OC)c(NC(=O)N2CCN(Cc3nc4cccnc4n3-c3cc(C)cc(C)c3)CC2)c1 | i
COc1cc(N/C=C(\C#N)c2nc(-c3cc4ccccc4oc3=O)cs2)c(OC)cc1Cl | i
SMILES | ST2 inh
Clc1ccc2nc(-c3ccco3)c(Nc3ccc4c(c3)OCO4)n2c1 | i
Cc1ccc(S(=O)(=O)N2CCN(C(=O)c3ccccc3)C2)cc1[N+](=O)[O-] | i
COCc1cc(C)nc2sc(C(=O)c3ccccc3)c(N)c12 | i
COc1ccccc1-c1nc2ccc(Br)cc2c(=O)o1 | i
Cc1cc(Br)c2c3c(c(N)c(=O)[nH]c13)-c1ccccc1C2=O | 45.0%*
O=C(O)C1(CCCc2ccccc2)CCN(Cc2cnc[nH]2)CC1 | i
CCCN1CCC(Cc2noc(Cn3[nH]c(=O)ccc3=O)n2)CC1 | i
COCc1[nH]nc2c1C(c1ccc(F)cc1)C(C#N)=C(N)O2 (stereo not drawn) | i
Cc1nnc(SCCCNC(=O)C23CC4CC(CC(C4)C2)C3)s1 | i
COc1ccc(NC(=O)N2CCN(C)CC2)cc1 | i
Cc1ccc(F)c(-c2ncccc2NC(=O)C(C)C)c1 | i
O=C(NCCc1cnn(-c2ccccc2)c1)[C@H]1Cc2ccccc2CN1 | i
CCOc1nc2c(c(=O)n(C)c(=O)n2C)n1Cc1ccccc1Cl | 30.0%*
O=C1CCCC2=C1C(c1cccc(O)c1)c1c(nc(SCc3ccccc3)[nH]c1=O)N2 (stereo not drawn) | i
CN(CCCC(=O)n1cnc2ccccc21)S(=O)(=O)c1ccc(Cl)cc1 | i
CNC(=O)C(C)N(C)Cc1nc2ccccc2n1CC(C)C (stereo not drawn) | i
CN(Cc1csc(-c2cccs2)n1)C(=O)c1ncc[nH]1 | i
O=[N+]([O-])c1ccc(N2CCN(Cc3ccccc3)CC2)c(S(=O)(=O)N2CCOCC2)c1 | i
O=C(Cc1ccc(Cl)cc1)NCc1cccs1 | i
CCOc1ccc(NC(=O)c2ccccc2Cl)cc1 | i
O=C(NC1CC1)c1cc2n(n1)CCN(Cc1ccnn1-c1ccccc1)C2 | i
